Screens deposited in PubChem by National Center for Advancing Translational Sciences (NCATS).
An excerpt weighted towards active compounds, which were near 0.88% of everything screened.
APE1 inh: APE1 (human) endonuclease inhibition | P27695 | 0.35% of 350,000 active | Potency, µM (highest dose often 65.8 µM), hits mostly inhibitors | recombinant APE1, TAMRA/BHQ-2 abasic DNA cleavage fluorescence; also: nearly all actives have a fitted effect of over 55% in size
Target sequence (P27695 whole entry, looked up): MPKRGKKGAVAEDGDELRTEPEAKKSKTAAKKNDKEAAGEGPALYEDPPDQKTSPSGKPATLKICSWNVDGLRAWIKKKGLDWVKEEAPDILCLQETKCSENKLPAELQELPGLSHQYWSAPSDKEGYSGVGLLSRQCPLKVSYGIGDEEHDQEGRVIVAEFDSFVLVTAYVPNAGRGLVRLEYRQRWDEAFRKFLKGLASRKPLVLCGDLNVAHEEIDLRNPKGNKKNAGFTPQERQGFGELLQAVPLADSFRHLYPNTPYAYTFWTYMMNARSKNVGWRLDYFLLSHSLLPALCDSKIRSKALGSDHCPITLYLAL
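Endonuclease cleavage of a quenched abasic-site DNA duplex (50 nM) by APE1 (0.75 nM) was tracked by TAMRA dequenching. Compounds were preincubated with enzyme 15 min at room temperature; data normalized to buffer-only and DMSO wells plus NSC13755 control.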
RECQ1 inh-1: blocks DNA unwinding by human RECQ1. 0.54% of 240,000 active. RECQ1 DNA unwinding, red fluorescence kinetic read. Potency, µM (highest dose often 57.3 µM), most hits filed as inhibitors. P46063; also: nearly all actives have a fitted effect of over 30% in size
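RECQ1T1 50 nM; forked duplex (20 bp + 30-nt ss tails) 200 nM, ATP 2 mM final; pH 8.0, 2 mM MgCl2, 2.5 ug/ml poly(dI-dC); 15 min compound preincubation; discontinuous kinetic read over 2 h at RT.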
ERG Ets-DNA blk: ERG Ets/DNA interaction inhibition. P11308. fluorescence polarization, His-ERG Ets domain / labelled DNA. Potency, µM (titrated, usually from 76.9 µM), hits mostly inhibitors. 0.028% of 370,000 active; active = well fitted inhibition curve with a large enough effect in the polarisation, with a control signal flat; inconclusive = small, poorly fitted or top-dose-only effect, or effect the other way, or a change in a side signal; inactive = no such curve, though single readings can be large or run the other way; the % refers to the polarisation;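 also: polarization taken with two DNA probes labelled with fluorescein and Texas red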
Target sequence (P11308 whole entry, looked up, the tested form may be a part): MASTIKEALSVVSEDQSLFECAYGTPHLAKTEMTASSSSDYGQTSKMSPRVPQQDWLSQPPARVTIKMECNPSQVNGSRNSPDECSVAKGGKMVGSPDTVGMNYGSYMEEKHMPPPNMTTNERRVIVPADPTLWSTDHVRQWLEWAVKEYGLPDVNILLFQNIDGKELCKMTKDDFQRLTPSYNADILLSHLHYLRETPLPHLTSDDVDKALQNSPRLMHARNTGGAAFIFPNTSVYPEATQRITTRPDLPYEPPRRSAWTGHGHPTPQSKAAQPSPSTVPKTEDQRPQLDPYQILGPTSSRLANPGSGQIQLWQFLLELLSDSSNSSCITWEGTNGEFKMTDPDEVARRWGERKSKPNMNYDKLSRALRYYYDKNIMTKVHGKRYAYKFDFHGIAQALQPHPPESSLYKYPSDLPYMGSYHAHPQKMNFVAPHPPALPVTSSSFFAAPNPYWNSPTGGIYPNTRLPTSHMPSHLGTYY
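His-tagged ERG Ets domain (1 uM in the protein solution; 300mM KCl, 50mM Tris-HCl, 1mM EDTA, 1mM DTT, pH 7.5) received compound, then a probe mix of 5 nM fluorescein-DNA and 100nM Texas-615-DNA. Fluorescence polarization was read for both dyes.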
BLM helicase inh: inhibitors of human Bloom syndrome helicase BLM. P54132. recombinant BLM DNA unwinding, fluorescence dequenching. Potency, µM (doses to about 56.1 µM), usual class: inhibitors. 0.2% of 350,000 active. AID 2528; also: nearly all actives have a fitted effect of over 35% in size
KAT2A inh: inhibitors of human GCN5L2 histone acetyltransferase; 0.21% of 390,000 active; GCN5L2 HAT assay, ThioGlo1 CoA-SH fluorescence; Potency, µM (doses to about 58.9 µM), hits mostly inhibitors; Q92830; AID 504327
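GCN5L2 (20nM final) in 50mM HEPES, 0.1mM EDTA pH 7.5, 0.01% Tween-20 was preincubated 15 min at room temperature with compound, then given ThioGlo1 (50uM), H3(1-25) peptide (75uM) and acetyl-CoA (70uM); CoA-thiol fluorescence (Ex340/Em540) was read at 0 and 20 min.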
WRN inhibitor: inhibitors of human WRN helicase. Q14191. WRN helicase unwinding, fluorescent forked duplex, kinetic. Potency, µM (titrated, usually from 114 µM), hits mostly inhibitors. 0.46% of 360,000 active; also: nearly all actives have a fitted effect of over 55% in size
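WRN at 20 nM final was preincubated with compound for 15 min at room temperature; reaction started with 100 nM forked duplex oligonucleotide carrying fluorophore and quencher plus 2 mM ATP (final). Unwinding followed kinetically by red fluorescence (ex 525/em 598 nm).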
RECQ1 conf: confirmation of human RECQ1 helicase inhibitors; shares compounds with RECQ1 inh-1; RECQ1 helicase DNA unwinding, fluorescence; Potency, µM (series often up to 229 µM), usual class: inhibitors; 28% of 610 active; AID 2708; also: nearly all actives have a fitted effect of over 45% in size
ADP FP counter: displaces ADP in a fluorescence polarization counter-screen for RECQ1 hits; shares compounds with RECQ1 inh-1; ADP fluorescence polarization displacement counterscreen; Potency, µM (highest dose often 228 µM), actives largely listed as inhibitors; 27% of 530 active; also: nearly all actives have a fitted effect of over 45% in size
RECQ1 inh-2: RECQ1 helicase inhibition confirmed, round 2; shares compounds with RECQ1 inh-1; recombinant RECQ1 DNA unwinding, red fluorescence; Potency, µM (titrated, usually from 119 µM), most hits filed as inhibitors; 15% of 1,100 active; AID 504841; also: nearly all actives have a fitted effect of over 50% in size
Numbers stand for hits; - = inactive; ? = inconclusive; . = not tested or not shown; + = active, no number; ! = repeats disagree; [ ] = another dose, or the depositor's remark. Unless noted, calls follow the shape of the dose curve; as a rule, active = well fitted curve in the direction sought with a large enough effect; inconclusive = small, poorly fitted or top-dose-only effect, or another doubt; inactive = no such curve, though single readings can be large; an effect the other way counts as inactive or inconclusive.

SMILES | APE1 inh | RECQ1 inh-1 | ERG Ets-DNA blk | BLM helicase inh | KAT2A inh | WRN inhibitor | RECQ1 inh-2 | others
Cc1n[nH]c(C)c1N1C(=O)c2cccc3c(N4CCCCCC4)ccc(c23)C1=O | - | 28µM | ? | - | - | - | 79µM
COc1ccc(N2CCN(C(=O)c3ccc4c(=O)n(CCc5ccc(OC)c(OC)c5)c(=O)[nH]c4c3)CC2)cc1 | - | - | - | - | - | - | . | RECQ1 conf=-;ADP FP counter=?
NS(=O)(=O)c1ccc(NC(=O)CNC(=O)c2ccc3c(c2)OCO3)cc1 | - | . | - | . | - | - | .
O=C(O)CCCCCNC(=O)CCn1cnc2ccccc2c1=O | - | - | - | - | - | - | . | RECQ1 conf=-;ADP FP counter=-
Nc1ncnc2c1ncn2[C@@H]1O[C@H](C(=O)NCC2CCN(Cc3ccccc3)CC2)[C@@H](O)[C@H]1O | . | . | . | . | . | - | .
CCN(Cc1ccc2c(c1)OCO2)C(=O)/C=C/c1cccc(Br)c1 | - | . | - | - | - | - | .
COc1ccc(CCNc2ncnc3c2[nH]c2cc(OC)c(OC)cc23)cc1OC | ? | 14µM | ? | - | - | ? | ? | RECQ1 conf=?;ADP FP counter=-
N#Cc1ccc(CSc2nc3c(c(=O)[nH]2)CCC3)cc1 | . | . | - | - | - | . | .
O=C(O)CSc1nnc(COc2ccc([N+](=O)[O-])cc2)n1-c1ccccc1 | - | - | - | - | - | - | .
COc1ccc(-c2nc3sc(CCNC(=O)c4cc(Cl)ccc4OC)c(C)n3n2)cc1 | . | . | - | - | - | . | .
Cc1cc2nc3c(=O)[nH]c(=O)nc-3n(C)c2cc1C=O | - | 3.16µM | . | 15.8µM | 28.2µM | . | . | RECQ1 conf=+;ADP FP counter=6.31µM
CC(C)OC(=O)CC(=O)c1sc2nc3c(cc2c1N)CN(C)CC3 | - | 13µM | - | - | - | ? | -
Cc1cc(C2C(=O)CC(=O)CC2c2ccccc2)on1 (centres undefined) | - | 25µM | - | - | - | - | ?
COc1ccc(Cl)cc1C(=O)Nc1cccc(-c2ccc3nncn3n2)c1 | ? | ? | - | - | - | - | ?
Cc1cc(C(=O)COC(=O)CNC(=O)c2ccco2)c(C)n1Cc1ccco1 | ? | ? | - | - | - | - | -
CC(=O)Oc1ccccc1Cn1c(C)c(C(=O)NCc2ccccc2C(F)(F)F)sc1=O | . | . | . | . | . | - | .
C#CCCCO/N=C1/C[C@@H](O)[C@@H](O)[C@@H]2[C@@H]3C(=O)N(c4cccc(Oc5ccccc5)c4)C(=O)[C@H]3CC[C@H]12 | ? | -[11.5 µM] | . | -[12.4 µM] | . | . | .
O=C(O)CCCCCn1c(SCc2cc(=O)n3cc(Cl)ccc3n2)nc2ccsc2c1=O | - | - | - | - | - | - | . | RECQ1 conf=?;ADP FP counter=?
CC(C)c1nn2c(=O)cc(COC(=O)c3ccc(NC(=O)C4CCCCC4)cc3)nc2s1 | . | . | - | - | - | . | .
CCOC(=O)c1sc2nc3c(SCCC#N)cc(C(=O)c4cc(F)ccc4O)cn3c(=O)c2c1C | - | - | - | - | - | - | .
CCCCC/C=C/C=C1/C(=O)C=C[C@@H]1C/C=C\CCCC(=O)O | ? | 35µM! | . | - | ? | . | ?
COc1ccccc1C(=O)NC(=O)CSc1nnc2ccccn12 | - | . | - | . | - | - | .
CCN1CCN(c2cc(C)c3cc(NC(=O)/C=C/c4cccc(Cl)c4)ccc3n2)CC1 | . | . | - | - | - | . | .
C=CC[C@@H]1C=C[C@H](O/N=C/c2ccc(C(=O)N3[C@H](c4ccc(C)cc4)[C@@H](C)CC[C@H]3C(=O)OC)cc2)[C@@H](CO)O1 | - | ? | . | - | - | . | -
CC(=O)c1cc(C)oc1C | - | - | . | . | . | . | .
SMILES | APE1 inh | RECQ1 inh-1 | ERG Ets-DNA blk | BLM helicase inh | KAT2A inh | WRN inhibitor | RECQ1 inh-2 | others
COc1cccc(NC(=O)N(CCC(C)C)C2CCN(C(C)C)CC2)c1 | . | . | - | - | - | . | .
O=C(O)c1cc(-c2ccco2)nn1-c1cccc(Cl)c1 | ? | 25µM | - | - | ? | ? | ?
O=c1c(O)c(-c2ccccc2O)oc2cc(O)cc(O)c12 | - | - | . | - | - | . | .
O=C(CSc1nnc(Nc2ccccc2F)s1)NC1CCS(=O)(=O)C1 (centres undefined) | - | . | - | . | - | - | .
COc1ccccc1Oc1nc2c(c(=O)n(Cc3ccccc3F)c(=O)n2C)n1C | ? | ? | - | ? | ? | - | -
Cc1nn(CC(=O)N2CCN(c3ccccc3)CC2)c(=O)c2cc3cc(F)ccc3n12 | . | . | - | - | - | . | .
O=[N+]([O-])c1ccc(-c2c(O)c3ccccc3c3nc4ccccc4nc23)cc1 | - | 25µM | - | - | - | - | . | RECQ1 conf=-;ADP FP counter=?
Cc1ccc(-n2nc(-c3ccco3)cc2C(=O)O)c(C)c1 | ? | 20µM | - | - | ? | ? | ?
O=S(=O)(c1ccccc1)N1N=C(c2cccs2)CC1c1ccc(F)cc1 (centres undefined) | - | - | - | - | - | - | .
Cc1ccc(-c2nc(CNC(=O)Nc3ccccc3)c(C)o2)cc1 | . | . | - | - | - | . | .
COCCN1C[C@@H](CO)O[C@@H](n2cnc3c(NCc4ccco4)ncnc32)C1 | . | . | . | . | . | - | .
O=C(NC(Cc1ccccc1)C(=O)O)/C(=C/c1ccco1)NC(=O)c1cccc([N+](=O)[O-])c1 (centres undefined) | - | - | - | - | - | - | . | RECQ1 conf=-;ADP FP counter=-
CN(C)C(=O)CSc1ncnc2scc(-c3ccccc3)c12 | - | ? | - | - | - | - | -
CC(=O)NCc1cc(Cl)c2cccnc2c1O | - | . | . | . | - | . | .
Cc1ccc(C(=O)N/C(=C/c2ccccc2)C(=O)NC(Cc2ccccc2)C(=O)O)cc1 (centres undefined) | - | - | - | - | - | - | .
O=C1NC(=O)/C(=C/c2cccc3ccccc23)S1 | - | . | - | - | - | - | .
Cc1ccc(S(=O)(=O)Nc2cc(C)c(O)cc2C)cc1 | - | - | - | - | - | - | .
CN=C1CC(C)(C)CC(=O)/C1=C(/O)CCCN1C(=O)c2ccccc2C1=O | - | - | - | - | - | - | .
CCc1ccc(O)c(N=Cc2ccccc2O)c1 | - | - | - | - | - | - | .
CCCCCCNC(=O)Nc1ccc(S(=O)(=O)Nc2ccc(CCNC[C@H](O)COc3ccc(O)cc3)cc2)cc1 | - | - | . | ? | . | . | .
O=C(NCc1ccccc1Cl)c1cc2c(s1)-c1ccc(Cl)cc1SC2 | . | . | - | - | - | . | .
